{"source": "PubChem BioAssay (Tox21)", "note": "Values joined by “and” are separate entries in the source; they are usually repeats but may differ in a detail not shown here. Equal entries are not always repeated. Records with an inconclusive call do not appear. A call without a number means that no potency is given here. Some structures have more than one record in an assay (separate samples or runs), and their calls can disagree. Unmarked numbers belong to inactive results. Active and inactive are the calls of the source. Calls come from the whole dose curve; as a rule, active = well fitted activation curve with a large enough effect in the repeat runs; inconclusive = weak or mixed curves, or effect the other way; inactive = no such curve, though single readings can be large or run the other way. Potency is the fitted concentration of half-maximal effect.", "data": [{"assay": "qHTS assay to identify small molecule agonists of the retinoic acid receptor (RAR) signaling pathway (AID 1159553)", "settings": "C3RL4 RARE luciferase reporter, agonist, 6 h; activation: at 73.3 µM (top of the series) unless noted", "excerpt": "(§1) National Center for Advancing Translational Sciences [NCATS] NIH Chemical Genomics Center [NCGC] U.S. Environmental Protection Agency [EPA] National Institutes of Environmental Health Sciences [NIEHS] National Toxicology Program [NTP] Assay overview: All-trans Retinoic acid (atRA) is the potent natural metabolite of retinol and plays an important role in normal embryonic development and maintenance of cellular phenotype in adult animals. atRA is the activating ligand for the retinoic acid receptors (RARs) which form heterodimers with retinoid X receptors (RXRs) on the retinoic acid response element (RARE). Through activation of the RAR/RXRs nuclear receptors, atRA regulates the transcription of a large number of protein-coding genes and regulatory RNAs. Intracellular levels of atRA are controlled by the retinol signaling pathway (RSP) that regulates the biosynthesis and catabolism of atRA to maintain physiological levels. Chemicals that interfere with the RSP can cause abnormal intracellular levels of atRA and therefore are potential developmental toxicants. To assess compounds for the potential adverse effect on embryonic development through interfering with retinol signaling, a cell-based RARE luciferase reporter gene assay was used. C3RL4 cell line (OARSA/CFSAN/FDA, Laurel, MD) was used to screen Tox21 10K compound library for identifying activators of the RSP.\n(§2) Assay Protocol Summary: C3RL4 cells were seeded at 1,000/well in 5 uL of assay medium into white solid 1,536-well tissue culture plates (Greiner Bio-One North America Inc. Monroe, NC) using a Multidrop Combi (Thermo Scientific, Waltham, MA) dispenser. After incubation at 37 C and 5% CO2 for an overnight, 23 nL of compounds dissolved in DMSO, positive control or DMSO only were transferred by a Pintool station (Kalypsys, San Diego, CA). After 6 hr incubation at 37 C and 5% CO2, 5 uL of Amplite Luciferase reagent (AAT Bioquest Inc. Sunnyvale, CA) was added to each assay plate using a Flying Reagent Dispenser (FRD) (Aurora Discovery, San Diego, CA). Luminescence was quantified on a ViewLux plate reader (PerkinElmer, Waltham, MA) after 30 min incubation at room temperature.", "values": [{"compound": "C/C=C/C(=O)N(CC)c1ccccc1C", "Potency": "inactive"}, {"compound": "CC(=O)Nc1ccc2c(c1)Cc1cc(NC(C)=O)ccc1-2", "Potency": "30.6 µM (active)"}, {"compound": "CC(=O)[C@@]1(O)CC[C@H]2[C@@H]3C[C@H](C)C4=CC(=O)C=C[C@]4(C)[C@@]3(F)[C@@H](O)C[C@@]21C", "Potency": "inactive"}, {"compound": "CC1(C)NC(=O)N(c2ccc([N+](=O)[O-])c(C(F)(F)F)c2)C1=O", "Potency": "inactive"}, {"compound": "CCO[Si](CCCNC(N)=O)(OCC)OCC", "Potency": "inactive"}, {"compound": "ClC/C=C/CCl", "activation": "-0.0891% [at 94.8 µM]"}, {"compound": "CC(C)[N+](C)(CCOC(=O)C1c2ccccc2Oc2ccccc21)C(C)C", "Potency": "inactive"}, {"compound": "C=CC(=O)OCCCC", "Potency": "inactive"}, {"compound": "CC/C=C\\C/C=C\\C/C=C\\CCCCCCCC(=O)O", "activation": "0.206%"}, {"compound": "C[C@]12CC[C@@H]3c4ccc(O)cc4CC[C@H]3[C@@H]1CC[C@H]2O", "Potency": "inactive"}, {"compound": "O=Cc1ccccc1C=O", "activation": "-1.95%"}, {"compound": "C[C@]12CC[C@@H]3c4ccc(O)cc4CC[C@H]3[C@@H]1CC[C@@H]2O", "Potency": "inactive"}, {"compound": "C=C1C[C@H]2[C@@H]3C=C(C)C4=CC(=O)CC[C@]4(C)[C@H]3CC[C@]2(C)[C@@]1(OC(C)=O)C(C)=O", "Potency": "inactive"}, {"compound": "Nc1ccc2c(c1)C(=O)c1ccccc1C2=O", "Potency": "338 nM (active) and 273 nM (active)"}, {"compound": "O=C(O)CCCC(=O)O", "activation": "-0.043%"}, {"compound": "Cc1ccc(N)c([N+](=O)[O-])c1", "Potency": "inactive"}, {"compound": "CNC[C@H](O)c1ccc(O)c(O)c1", "Potency": "inactive"}, {"compound": "Brc1nc2ccccc2s1", "Potency": "inactive"}, {"compound": "CN(C)/N=N/c1nc[nH]c1C(N)=O", "Potency": "inactive"}, {"compound": "C=CCNCC=C", "Potency": "inactive"}, {"compound": "CCOC(=O)C(C)Oc1ccc(Oc2cnc3cc(Cl)ccc3n2)cc1", "note": "(stereo not given)", "Potency": "inactive"}, {"compound": "Nc1ccc(O)c(N)c1", "activation": "3.66%"}, {"compound": "O=C(O)c1cc(=O)[nH]c(=O)[nH]1", "activation": "0.344%"}, {"compound": "FC(F)(F)C(Cl)Br", "note": "(stereo not given)", "Potency": "inactive"}, {"compound": "OCCNCCO", "activation": "-0.0319%"}, {"compound": "C=CCCCCCCCCCC", "Potency": "inactive"}, {"compound": "O=[Se](O)O", "Potency": "inactive"}, {"compound": "OC[C@@H](O)[C@@H](O[C@@H]1O[C@H](CO)[C@H](O)[C@H](O)[C@H]1O)[C@H](O)[C@@H](O)CO", "Potency": "inactive"}, {"compound": "c1ccc2c(c1)ccc1cc3c(ccc4ccccc43)cc12", "Potency": "152 nM (active) and 215 nM (active)"}, {"compound": "CC1(C)O[C@@H]2C[C@H]3[C@@H]4C[C@H](F)C5=CC(=O)C=C[C@]5(C)[C@@]4(F)[C@@H](O)C[C@]3(C)[C@]2(C(=O)CO)O1", "activation": "-11.7%"}, {"compound": "Cc1ccc(C)c(O)c1", "Potency": "inactive"}, {"compound": "Cc1ccc([N+](=O)[O-])c(C)c1", "Potency": "inactive"}, {"compound": "COc1ccc(C(=O)c2ccccc2O)c(O)c1", "Potency": "inactive"}, {"compound": "COC(=O)CC(=O)OC", "Potency": "inactive"}, {"compound": "Nc1ccc(N)c(Cl)c1", "Potency": "inactive"}, {"compound": "Cc1ccc(C(C)(C)C)cc1", "activation": "0.0823% [at 94.8 µM] (active)"}, {"compound": "CC(C)(C)c1cccc(C(C)(C)C)c1O", "Potency": "inactive"}, {"compound": "COc1ccc(-c2coc3cc(O)cc(O)c3c2=O)cc1", "Potency": "0.686 µM (active)"}, {"compound": "Cc1ccc2c(c1)C(=O)OC2=O", "Potency": "inactive"}]}, {"assay": "qHTS assay to identify small molecule agonists of the retinoic acid receptor (RAR) signaling pathway (AID 1159553)", "settings": "C3RL4 RARE luciferase reporter, agonist, 6 h; at 73.3 µM (top of the series)", "excerpt": "as §1, §2", "units": {"activation": "%"}, "values": [{"compound": "Cc1ccc(C(C)(C)C)cc1", "activation": -0.68}]}]}
